Data reported in article PMC8384837, “Expanding the binding specificity for RNA recognition by a PUF domain”.

Columns and labels:
Assay in all cases: yeast three-hybrid, YBZ-1, SC-Leu-His + 0.5 mM 3-AT, 4 days
Conditions in all cases: tags: N-Gal4 AD-HA kept; label: inside an RPR1-promoter hybrid RNA with tandem MS2 sites; ssRNA
PUM1 PUF domain R3-LNS = PUM1 PUF domain R3-LNS (Homo sapiens, UniProt Q14671 828-1176, C935L;R936N;Q939S)
Procedure, shortened: (§1)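 Pumilio-1 PUF domain libraries, randomized (NNK) at the three base-contacting residues of each repeat, were co-expressed with matching RNA elements from a centromeric plasmid in strain YBZ-1 (LexA–MS2 coat fusion, HIS3 reporter). Transformants were plated on SC-Leu (input) and SC-Leu-His + 0.5 mM 3-AT (selection) for four days, and repeat regions were PCR-amplified and Illumina-sequenced. The interaction score is the log2 change in variant frequency from input to selection, with pseudocount 1 where absent.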

PUM1 PUF domain R4-SPN = PUM1 PUF domain R4-SPN (Homo sapiens, UniProt Q14671 828-1176, N971S;H972P;Q975N)
Procedure, shortened: as §1

PUM1 PUF domain R5-DRD = PUM1 PUF domain R5-DRD (Homo sapiens, UniProt Q14671 828-1176, C1007D;Q1011D)
Procedure, shortened: as §1

PUM1 PUF domain R5-SLC = PUM1 PUF domain R5-SLC (Homo sapiens, UniProt Q14671 828-1176, C1007S;R1008L;Q1011C)
Procedure, shortened: as §1

PUM1 PUF domain R4-NNC = PUM1 PUF domain R4-NNC (Homo sapiens, UniProt Q14671 828-1176, H972N;Q975C)
Procedure, shortened: as §1

PUM1 PUF domain R1-KCN = PUM1 PUF domain R1-KCN (Homo sapiens, UniProt Q14671 828-1176, S863K;R864C;Q867N)
Procedure, shortened: as §1

PUM1 PUF domain R5-RLQ = PUM1 PUF domain R5-RLQ (Homo sapiens, UniProt Q14671 828-1176, C1007R;R1008L)
Procedure, shortened: as §1

PUM1 PUF domain R8-PYW = PUM1 PUF domain R8-PYW (Homo sapiens, UniProt Q14671 828-1176, N1122P;Q1126W)
Procedure, shortened: as §1

PUM1 PUF domain R8-TRK = PUM1 PUF domain R8-TRK (Homo sapiens, UniProt Q14671 828-1176, N1122T;Y1123R;Q1126K)
Procedure, shortened: as §1

PUM1 PUF domain R6-RRE = target: T1, PUM1 PUF domain R6-RRE (Homo sapiens, UniProt Q14671 828-1176, N1043R;Y1044R;Q1047E)
T1 sequence: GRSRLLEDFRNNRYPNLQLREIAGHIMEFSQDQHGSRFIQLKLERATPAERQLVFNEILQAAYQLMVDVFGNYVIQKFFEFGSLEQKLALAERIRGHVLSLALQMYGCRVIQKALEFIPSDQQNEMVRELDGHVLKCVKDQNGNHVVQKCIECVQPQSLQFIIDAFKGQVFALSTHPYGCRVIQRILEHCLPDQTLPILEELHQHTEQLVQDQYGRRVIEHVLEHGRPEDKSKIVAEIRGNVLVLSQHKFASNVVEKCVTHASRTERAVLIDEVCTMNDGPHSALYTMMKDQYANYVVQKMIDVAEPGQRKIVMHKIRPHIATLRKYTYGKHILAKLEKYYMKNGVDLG
Procedure, shortened: as §1

## GGCUAGAACUAGUGGAUCCCCCGGCGCCCGGCGGCUCGAGCCCGGGUAAGUGUAAUUAGUCUGCAUGCCGCCGGGCGCCAUGCCUGCAGGUCGACUCUAGAAAACAUG
PUM1 PUF domain R3-LNS
  binding signal: 3.52 log2 enrichment (interaction score)

## GGCUAGAACUAGUGGAUCCCCCGGCGCCCGGCGGCUCGAGCCCGGGUAAGUGUACAUAGUCUGCAUGCCGCCGGGCGCCAUGCCUGCAGGUCGACUCUAGAAAACAUG
PUM1 PUF domain R4-SPN
  binding signal: 1.41 log2 enrichment (interaction score)

## GGCUAGAACUAGUGGAUCCCCCGGCGCCCGGCGGCUCGAGCCCGGGUAAGUGUGAAUAGUCUGCAUGCCGCCGGGCGCCAUGCCUGCAGGUCGACUCUAGAAAACAUG
PUM1 PUF domain R5-DRD
  binding signal: 4.33 log2 enrichment (interaction score)
PUM1 PUF domain R5-SLC
  binding signal: 2.98 log2 enrichment (interaction score)

## GGCUAGAACUAGUGGAUCCCCCGGCGCCCGGCGGCUCGAGCCCGGGUAAGUGUAUAUAGUCUGCAUGCCGCCGGGCGCCAUGCCUGCAGGUCGACUCUAGAAAACAUG
PUM1 PUF domain R4-SPN
  binding signal: 4.43 log2 enrichment (interaction score)
PUM1 PUF domain R4-NNC
  binding signal: 3.85 log2 enrichment (interaction score)

## GGCUAGAACUAGUGGAUCCCCCGGCGCCCGGCGGCUCGAGCCCGGGUAAGUGUAAAUUGUCUGCAUGCCGCCGGGCGCCAUGCCUGCAGGUCGACUCUAGAAAACAUG
PUM1 PUF domain R1-KCN
  binding signal: 3.67 log2 enrichment (interaction score)

## GGCUAGAACUAGUGGAUCCCCCGGCGCCCGGCGGCUCGAGCCCGGGUAAGUGUAAGUAGUCUGCAUGCCGCCGGGCGCCAUGCCUGCAGGUCGACUCUAGAAAACAUG
PUM1 PUF domain R3-LNS
  binding signal: 4.27 log2 enrichment (interaction score)

## GGCUAGAACUAGUGGAUCCCCCGGCGCCCGGCGGCUCGAGCCCGGGUAAGUGUCAAUAGUCUGCAUGCCGCCGGGCGCCAUGCCUGCAGGUCGACUCUAGAAAACAUG
PUM1 PUF domain R5-RLQ
  binding signal: 2.19 log2 enrichment (interaction score)

## GGCUAGAACUAGUGGAUCCCCCGGCGCCCGGCGGCUCGAGCCCGGGUAAGUGUAAAUAGUCUGCAUGCCGCCGGGCGCCAUGCCUGCAGGUCGACUCUAGAAAACAUG
PUM1 PUF domain R8-PYW
  binding signal: 3.3 log2 enrichment (interaction score)
PUM1 PUF domain R8-TRK
  binding signal: 2.15 log2 enrichment (interaction score)
PUM1 PUF domain R5-SLC
  binding signal: 0.65 log2 enrichment (interaction score)
PUM1 PUF domain R4-SPN
  binding signal: 2.58 log2 enrichment (interaction score)
PUM1 PUF domain R6-RRE
  binding signal: 4.26 log2 enrichment (interaction score)
PUM1 PUF domain R4-NNC
  binding signal: 2.42 log2 enrichment (interaction score)

## GGCUAGAACUAGUGGAUCCCCCGGCGCCCGGCGGCUCGAGCCCGGGUAAGCGUAAAUAGUCUGCAUGCCGCCGGGCGCCAUGCCUGCAGGUCGACUCUAGAAAACAUG
PUM1 PUF domain R8-TRK
  binding signal: 3.25 log2 enrichment (interaction score)

## GGCUAGAACUAGUGGAUCCCCCGGCGCCCGGCGGCUCGAGCCCGGGUAAGUGUUAAUAGUCUGCAUGCCGCCGGGCGCCAUGCCUGCAGGUCGACUCUAGAAAACAUG
PUM1 PUF domain R5-RLQ
  binding signal: 1.58 log2 enrichment (interaction score)
